Test results published in PubChem BioAssay (NCI).
This is part of a sample that, as a whole, favours compounds with a hit. Of some 83,000 tested, about 20% had one in any assay.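 Each cell line was grown in a 96-well plate and treated with one concentration of compound for 48 hours. Values below 10 were considered active.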 A number with no mark means an inactive call. Active and inactive are the calls of the source.

System: A498 renal
Assay: NCI-60 one-dose screen, 48 h (100 = growth as untreated, 0 = no growth, -100 = all killed)
Details: 10 µM unless noted

SMILES	growth
OC(c1ccccc1)(c1ccccc1)c1ccccc1-c1ccccc1	81.5%
Clc1ccc(-c2nc(-c3c[nH]c4ncccc34)cs2)cc1	47.2% [100 µM]
CC(=O)c1cc(-c2ccccc2N)n(-c2ccc3c(c2)OCO3)c1C	-12% (active)
CC1O[C@@H]2C[C@@](O)([C@H]1O)n1c3ccccc3c3c4c(c5c6ccccc6n2c5c31)C(=O)NC4=O (stereo partly drawn)	42.4%
COC(=O)/C(CCC=C(C)C)=C1\[C@@H](OC(C)=O)C[C@@]2(C)[C@H]1CC(=O)[C@H]1[C@@]3(C)CCC(N4CCCC4)[C@@H](C)[C@@H]3CC[C@@]12C (stereo partly drawn)	105%
CN(C)c1ccc(/C=C2/C=C(c3ccccc3)OC2=O)cc1	95.8%
COc1cc(-c2nc3occn3c2-c2ccnc(NCCCNS(=O)(=O)c3ccccc3)n2)ccc1F	57.1%
O=C(Nc1ccccc1)c1sc(-c2ccccc2)cc1O	94.6%
CCOC(=O)c1c2c(n3c1NCC3)-c1ccccc1C2=O	100%
C/C(=N\Nc1nc(C)cs1)c1cc2ccccc2o1	99.9%
CCOC(=O)C1=C(c2ccccc2)N=c2s/c(=C/c3ccc(Br)cc3)c(=O)n2C1c1ccc(O)cc1 (stereo not drawn)	73.2%
COc1ccc(C2CC(c3ccc(Nc4nc(Nc5ccc(F)cc5)nc(Nc5ccc(F)cc5)n4)cc3)=NN2C(C)=O)cc1 (stereo not drawn)	85.3%
c1ccc2cc(Cn3c[n+](Cc4ccc5ccccc5c4)c4ccccc43)ccc2c1	-2.59% (active)
